Laboratory results taken from PubChem BioAssay (NCATS).
Records with an inconclusive call do not appear. The source made the active and inactive calls. The call rests on the fitted dose curve; in most records, active means well fitted inhibition curve with a large enough effect; inconclusive means small, poorly fitted or top-dose-only effect; inactive means flat fitted curve, though single readings scatter.

Tested on: not listed separately
Assay: Drug repurposing screens with cells derived from glioblastoma tumor samples (AID 1345199); further: nearly all actives have a fitted effect of over 40% in size
Details: GBM patient neurospheres viability, ATP luminescence, 48 h; at 45.9 µM (top of the series); tumour line B
Summary of the method: (§1)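 Four patient lines of CD133+ GBM neurospheres were screened at several concentrations; hits were retested in those lines plus three slower-growing GBM lines, using 48-hour treatment and ATP-based viability.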
On the % scale 0 is the no-effect control and ±100 the full control effect; potency means the concentration at half of the fitted maximal effect.

| SMILES | activity, negative = cell killing |
| --- | --- |
| Cn1cnc([N+](=O)[O-])c1Sc1ncnc2nc[nH]c12 | -21.8% (inactive) |
| Nc1nc2[nH]cc(CCc3ccc(C(=O)N[C@@H](CCC(=O)O)C(=O)O)cc3)c2c(=O)[nH]1 | -23.6% (inactive) |
| N[C@@H]1CONC1=O | -2.69% (inactive) |
| NC[C@H](O)c1ccc(O)c(O)c1 | -10.5% (inactive) |
| Cc1ccc(-n2nc(C(C)(C)C)cc2NC(=O)Nc2ccc(OCCN3CCOCC3)c3ccccc23)cc1 | 12.9% (inactive) |

Same assay, conditions: GBM patient neurospheres viability, ATP luminescence, 48 h; at 45.9 µM (top of the series); tumour line D

| SMILES | activity, negative = cell killing |
| --- | --- |
| Nc1nc2[nH]cc(CCc3ccc(C(=O)N[C@@H](CCC(=O)O)C(=O)O)cc3)c2c(=O)[nH]1 | -14.3% (inactive) |
| N[C@@H]1CONC1=O | 4.98% (inactive) |
| NC[C@H](O)c1ccc(O)c(O)c1 | -7.44% (inactive) |
| Cc1ccc(-n2nc(C(C)(C)C)cc2NC(=O)Nc2ccc(OCCN3CCOCC3)c3ccccc23)cc1 | -19.4% (inactive) |

Same assay, conditions: GBM patient neurospheres viability, ATP luminescence, 48 h; at 46.1 µM (top of the series); tumour line C

| SMILES | activity, negative = cell killing |
| --- | --- |
| Cn1cnc([N+](=O)[O-])c1Sc1ncnc2nc[nH]c12 | -41.7% (inactive) |
| N[C@@H]1CONC1=O | -0.848% (inactive) |
| NC[C@H](O)c1ccc(O)c(O)c1 | -17.3% (inactive) |
| Cc1ccc(-n2nc(C(C)(C)C)cc2NC(=O)Nc2ccc(OCCN3CCOCC3)c3ccccc23)cc1 | -25.6% (inactive) |
| Oc1ccc(C2CNCCc3c2cc(O)c(O)c3Cl)cc1 (stereo unspecified) | 2.51% (inactive) |

Same assay, conditions: GBM patient neurospheres viability, ATP luminescence, 48 h; tumour line A

| SMILES | Potency |
| --- | --- |
| Cn1cnc([N+](=O)[O-])c1Sc1ncnc2nc[nH]c12 | 2.51 µM (active) |
| CCC(C)(C)C(=O)O[C@H]1C[C@@H](C)C=C2C=C[C@H](C)[C@H](CC[C@@H]3C[C@@H](O)CC(=O)O3)[C@H]21 | 0.891 µM (active) |
| Nc1nc2[nH]cc(CCc3ccc(C(=O)N[C@@H](CCC(=O)O)C(=O)O)cc3)c2c(=O)[nH]1 | 0.251 µM (active) |

Tested on: astro (control astrocytes)
Assay: as above
Details: viability, ATP luminescence, 48 h; series mostly up to 45.9 µM
Summary of the method: as §1

| SMILES | Potency |
| --- | --- |
| O=C(NOC[C@H](O)CO)c1ccc(F)c(F)c1Nc1ccc(I)cc1F | 0.447 µM (active) |
| CCC(C)(C)C(=O)O[C@H]1C[C@@H](C)C=C2C=C[C@H](C)[C@H](CC[C@@H]3C[C@@H](O)CC(=O)O3)[C@H]21 | 3.55 µM (active) |
| Cc1oncc1C(=O)Nc1ccc(C(F)(F)F)cc1 | 10 µM (active) |
| Nc1nc2[nH]cc(CCc3ccc(C(=O)N[C@@H](CCC(=O)O)C(=O)O)cc3)c2c(=O)[nH]1 | inactive |
| Nc1nc2c(ncn2COCCO)c(=O)[nH]1 | inactive |
| N[C@@H]1CONC1=O | inactive |
| NC[C@H](O)c1ccc(O)c(O)c1 | inactive |
| CNC(=O)c1ccccc1Sc1ccc2c(/C=C/c3ccccn3)n[nH]c2c1 | 2 µM (active) |
| Oc1ccc(C2CNCCc3c2cc(O)c(O)c3Cl)cc1 (stereo unspecified) | inactive |
